Source: PubChem (Buhrlage Lab, Dana-Farber Cancer Institute and Novartis Institutes for BioMedical Research (Cambridge, Mass))
USP30 block: human USP30 deubiquitinase inhibition | inhibition, % at 25 µM | purified USP30, Ub-rhodamine cleavage fluorescence | Q70CQ3 | hit rate 5.3% among 47,000 | AID 1645860
USP10 inh: human USP10 deubiquitinase inhibition; Q14694; purified USP10, Ub-rhodamine fluorescence, 60 min; inhibition, % at 20 µM; hit rate 1.1% among 47,000; AID 1645856
USP28 inh: blocks human USP28 ubiquitin-rhodamine cleavage. Q96RU2. purified USP28, Ub-rhodamine cleavage fluorescence, 30 min. inhibition, % at 25 µM. hit rate 3% among 47,000
USP8 block: human USP8 deubiquitinase inhibition. purified USP8, Ub-rhodamine cleavage fluorescence, 30 min. inhibition, % at 20 µM. hit rate 4.2% among 47,000. AID 1645853
OTUD3 block: blocks human OTUD3 ubiquitin-rhodamine cleavage. Q5T2D3. purified OTUD3, Ub-rhodamine fluorescence, 2 h. inhibition, % at 25 µM. hit rate 0.7% among 47,000. AID 1645858
USP17 inh: human USP17-like deubiquitinase inhibition | hit rate 6.5% among 47,000 | inhibition, % at 50 µM | A8MUK1 | purified USP17, Ub-rhodamine cleavage fluorescence, 3 h
* hit, by the source's call; i = inactive; . = not tested or not shown. Only some compounds are listed: those with a hit (about 13% of all), similar ones and a draw of the others. Cut-off read from the data, not from the text of the source: active = inhibition above about 30%; inactive = the rest.

SMILES	USP30 block	USP10 inh	USP28 inh	USP8 block	OTUD3 block	USP17 inh
COc1cc(C(=O)N(Cc2cc(=O)[nH]c3ccccc23)C(C)C)cc(OC)c1OC	31*	1	14	19	14	19
CCC(=O)Oc1cn(-c2ccc(C(C)C)cc2)c2nc(CC)n3c4ccccc4nc3c12	-24	-3	-7	47*	-1	4
COc1ccc(NC(=O)CSc2nc3ccccc3c3nc(C)nn23)cc1	14	0	12	0	15	17
Cc1cc2nc(Nc3ncc4c(n3)CCCC4=O)nc(C)c2cc1C	-8	-1	-7	1	-7	1
O=C(NCc1ccc(Cl)cc1)NCc1cnn2ccccc12	39*	-2	12	4	-7	29
c1cncc(CN2CCC[C@H]2c2nc(-c3ccc(-n4ccnc4)nc3)no2)c1	1	-5	0	24	7	41*
O=C(COc1ccc(C(=O)OCc2csc(-c3ccccc3)n2)cc1)Nc1cccc(C(F)(F)F)c1	33*	14	9	18	7	31*
Cc1c(C)c2ccc(OCC(=O)NCc3ccccn3)c(C)c2oc1=O	46*	2	15	2	7	40*
CC(=O)N1CCc2cc(CNS(=O)(=O)c3ccccc3)ccc21	17	1	9	-2	8	3
Cc1cccc(N2C(=O)/C(=C\c3cc(C#N)n(C)c3C)c3ccccc3C2=O)c1	-57	35*	6	56*	5	20
O=C(NC1CCCC1)c1cn(Cc2ccccc2)nc1-c1cccnc1	38*	0	11	4	10	8
CCc1cccc(-n2nnnc2N2CCN(C(=O)Nc3ccc(OC)c(OC)c3)CC2)c1	-5	-2	-5	-20	-8	-7
COc1cccc(NC(=O)CCC(=O)N2CCSc3ccccc32)c1	-11	5	35*	3	-3	-5
CC(=O)c1cccc(NC(=O)CCS(=O)(=O)c2ccc3c(c2)SCC(=O)N3)c1	-119	-8	-16	-29	-26	-32
O=C(CCc1ccccc1)N(CC1CCCO1)c1nc2ccccc2s1 (centres undefined)	56*	3	22	6	17	21
COc1ccc(C(=O)NCc2noc(C3CCCCC3)n2)cc1C#N	-3	0	42*	-52	0	-14
COc1ccc(-n2c(C)cc(C(=O)N3CCCC(c4nnc5ccccn45)C3)c2C)cc1 (centres undefined)	-464	-12	-121	-62	-98	-126
COc1cccc(C(=O)NCC2(N3CCN(C)CC3)CCCCC2)c1	10	0	0	7	1	6
COc1ccc2c(C)c(CC(=O)N[C@@H](Cc3c[nH]c4ccccc34)C(=O)O)c(=O)oc2c1C	-30	1	-2	4	-2	13
CC(C)(C)c1coc([C@@H]2COCCN2Cc2csnn2)n1	-15	4	6	20	-1	-47
Cc1ccc(-n2c(SCc3ccc(C#N)cc3)nnc2-c2ccccn2)cc1	38*	2	18	14	16	21
CC(C)(C)CC(=O)N1CCc2cc(-c3csc(NC(=O)Cn4nnc5ccccc54)n3)ccc21	-62	-5	4	-7	0	9
Cc1nc(C2CCNCC2)nc2c1CC(=O)N2CCc1ccccc1	27	-1	11	1	14	4
COc1ccc(OCC(=O)Nc2ccc(C)c(OCc3cc(=O)n4ccccc4n3)c2)cc1	-56	-5	-13	-11	-9	50*
Cc1ccc(CNC(=O)CCCn2c(=O)c3ccccc3n(CC(=O)Nc3cc(C)[nH]n3)c2=O)cc1	4	1	0	4	-4	1
SMILES	USP30 block	USP10 inh	USP28 inh	USP8 block	OTUD3 block	USP17 inh
COCCCNC(=O)c1ccc(-c2ccc(N3CCCCC3)nc2)cc1	17	12	18	37*	15	11
O=C(Nc1ccc(-n2cccc2)cc1)c1cccc([N+](=O)[O-])c1	37*	19	8	31*	0	8
COc1ccc(NC(=O)COc2cc(CSc3ccccc3)ncc2OC)cc1	43*	3	17	21	8	61*
CCn1c(SCC(=O)c2c(C)[nH]c3ccccc23)nnc1-c1ccc2c(c1)OCCO2	53*	10	41*	-9	6	67*
Cc1ccccc1-c1nnc(-c2ccc(C(=O)N(C)Cc3cccc(F)c3)cc2)o1	40*	9	20	16	18	23
Cc1cc(NC(=O)c2ccc(C(=O)Nc3cc(C)on3)s2)no1	-20	-2	-13	2	-9	20
COc1ccccc1NS(=O)(=O)c1cccc(NC(=O)CCc2nc3ccccc3s2)c1	-125	-1	25	23	-10	61*
Cn1c(=O)c2c(-c3ccc(C(C)(C)C)cc3)n(C3CCCCC3)cc2n(C)c1=O	18	3	11	0	14	16
Cc1ccccc1NC(=O)Cn1cc(-c2nc(C3CC3)no2)ccc1=O	70*	-1	-3	-2	3	13
Cc1cccc(OCc2nc(C)c(C(=O)NCC3CCCO3)s2)c1 (centres undefined)	2	-3	-5	-5	-2	-11
COc1ccc(S(=O)(=O)NCC(c2ccc3c(c2)CCN3C)N2CCCC2)c(OC)c1 (centres undefined)	-4	1	-4	1	-13	-6
c1ccc(Cc2nn3c(-c4ccncc4)nnc3c3ccccc23)cc1	36*	4	1	23	8	49*
COc1ccc(-c2cc3c(=O)n(CC(=O)Nc4ccccc4Cl)ccn3n2)cc1	6	6	10	-2	18	55*
CCN(CC)S(=O)(=O)c1ccc2c(c1)nc(CCC(=O)Nc1ccc(C)c(Cl)c1)n2CC	39*	-2	-5	-15	1	-12
Cc1nc(-c2ccccc2)n(Cc2cccc(C#N)c2)c(=O)c1CCO	11	5	24	10	-6	-4
COc1c([C@@H](O)CC(C)C)ccc2c1C(=O)OCc1cc(C)cc(O)c1O2	-21	-11	0	-28	0	-1
COc1ccc(C2CC(=O)N(Cc3ccccc3F)c3ccccc3S2(=O)=O)cc1OC (centres undefined)	-59	10	0	33*	-2	36*
Cc1cc(Nc2ccc(C(=O)NCc3ccco3)cc2)n2nc(-c3cccnc3)nc2n1	30*	5	11	11	0	75*
Cc1nn(Cc2ccccc2)c2sc(C(=O)Nc3nc4ccccc4[nH]3)cc12	44*	20	27	84*	16	67*
Cc1cc(N2CCCCC2)nc2ccc(NC(=O)CCC(=O)NC(C)c3ccc4c(c3)OCCO4)cc12 (centres undefined)	11	-4	17	19	4	36*
Cc1cccc(N2CCN(C(=O)c3snc4c(=O)n(C)c(=O)[nH]c34)CC2)c1	12	1	10	1	9	4
O=C(NCc1ccc2c(c1)OCO2)c1[nH]nc2c1COc1ccccc1-2	39*	29	31*	54*	1	60*
O=C1NC2(CCCc3ccccc32)C(=O)N1Cc1ncc(-c2ccccc2)o1 (centres undefined)	-28	0	7	0	-11	-12
Cc1cccc(OCC(=O)Nc2nc3c(s2)CCCC3)c1	24	14	48*	-19	19	13
COc1ccc2cc(S(=O)(=O)N3CCC(C)CC3)c(=O)oc2c1	1	5	-3	-8	0	3
